# Laboratory results from PubChem BioAssay AID504660 (National Center for Advancing Translational Sciences (NCATS), 2011).
# Values joined by “and” are separate entries in the source; they are usually repeats but may differ in a detail not shown here. Equal entries are not always repeated. About 3,700 (1%) of roughly 360,000 compounds were called active. Rule as the data show it: active = activation above about 30%; inactive = the rest. The sample as a whole holds a higher share of actives than the screen did.
# Target: D(1A) dopamine receptor (Homo sapiens) (UniProt P21728)
# Test: Allosteric Agonists of the Human D1 Dopamine Receptor: qHTS; also: 0% is about no effect
# Details: HEK293 T-REx D1 cells, calcium flux, agonist mode; at 2 µM; active compounds read high
# Summary of the method: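 Agonism was scored from calcium flux recorded over 180 s (1 read/s) after pintool compound addition, following a 10-cycle baseline. Cells were inducible force-coupled HEK293 TREx D1, plated overnight at 30 C and loaded with no-wash calcium dye.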
# D(1A) dopamine receptor (Homo sapiens), sequence (P21728 whole entry, looked up): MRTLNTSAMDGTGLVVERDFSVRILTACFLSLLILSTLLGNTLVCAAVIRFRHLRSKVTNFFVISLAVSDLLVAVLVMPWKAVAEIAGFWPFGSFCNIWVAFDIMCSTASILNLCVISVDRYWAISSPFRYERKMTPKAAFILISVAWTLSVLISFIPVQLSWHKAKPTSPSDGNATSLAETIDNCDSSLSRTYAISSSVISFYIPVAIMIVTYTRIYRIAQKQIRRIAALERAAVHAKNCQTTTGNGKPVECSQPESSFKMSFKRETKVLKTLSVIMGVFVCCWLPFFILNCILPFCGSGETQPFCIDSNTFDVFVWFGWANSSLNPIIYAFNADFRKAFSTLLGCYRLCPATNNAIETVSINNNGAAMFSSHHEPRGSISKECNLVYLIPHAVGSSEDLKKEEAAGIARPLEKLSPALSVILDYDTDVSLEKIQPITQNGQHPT
row,Compound,activation
1,N#Cc1c(-c2cccs2)nc(SCC(=O)c2ccc(Br)cc2)[nH]c1=O,27.1% (inactive)
2,Cc1ccc(NC(=O)C(C)c2cccc(C(=O)c3ccccc3)c2)cc1 (centres undefined),18.8% (inactive)
3,COc1ccc(Cl)cc1NC(=O)CSc1nc(=O)[nH]c2c1CCCC2,6.85% (inactive)
4,CCOC(=O)c1cc(NC(=O)SCC(=O)O)c(C)nc1C,1.84% (inactive)
5,CC1CCCN(Cc2c(O)ccc3c(=O)c(Oc4ccc(C(C)(C)C)cc4)c(C(F)(F)F)oc23)C1 (centres undefined),-1.8% (inactive)
6,Cc1ccc(-c2nc3cccc(C)n3c2Nc2ccc3c(c2)OCCO3)cc1,-0.166% (inactive)
7,CCCn1c2ccccc2c2cnn(CC(=O)NCCCN3CCCCC3CC)c(=O)c21 (centres undefined),2.1% (inactive) and -0.646% (inactive)
8,COc1ccccc1C(=O)OCc1cc(=O)n2nc(-c3cccs3)sc2n1,0.554% (inactive)
9,CC(NC(=O)Cn1cc(C(F)(F)F)cc(Cl)c1=O)c1ccccc1 (centres undefined),-0.532% (inactive)
10,NC(=O)c1ccc(NC(=O)COC(=O)c2c3c(nc4ccccc24)/C(=C\c2ccc4c(c2)OCO4)CCC3)cc1,51.7% (active)
11,Cc1cccc(NC(=O)C2CCN(S(=O)(=O)c3c(C)noc3/C=C/c3ccco3)CC2)c1,1.4% (inactive)
12,O=C(CSc1ccc([N+](=O)[O-])cn1)Nc1ccc(N2CCOCC2)cc1,0.916% (inactive)
13,CCc1nc2cccnc2n1-c1ccc(CC(=O)Nc2c(C)cccc2C)cc1,1.78% (inactive)
14,CCCCN(CCCNC(=O)c1cc(Nc2ccccc2OC)nc2ccccc12)c1ccccc1,0.606% (inactive)
15,Cc1ccc(CNC(=O)CCNS(=O)(=O)c2ccc3c(c2)oc(=O)n3C)cc1,1.82% (inactive)
16,Cc1cc(=O)n(CC(=O)Nc2cccc([N+](=O)[O-])c2)c(-n2nc(C)cc2C)n1,-0.478% (inactive)
17,Cc1onc(-c2ccccc2)c1C(=O)NNC(=S)NC(=O)c1ccc(F)cc1,61.1% (active)
18,COc1ccc(C(=O)CSc2n[nH]c(N)n2)cc1,-2.12% (inactive)
19,COc1ccc(CCNC(=O)C2CCCN(Cc3nc(-c4cccc(Cl)c4)oc3C)C2)cc1OC (centres undefined),19.6% (inactive)
20,O=C(CCc1nc(CN2CCN(S(=O)(=O)c3ccc(Cl)cc3)CC2)no1)N1CCCCC1,12.7% (inactive)
21,COc1cc(Br)cc2cc(S(=O)(=O)c3ccccc3)c(=O)oc12,2.11% (inactive)
22,CCc1cc(C(=O)c2ccc(OC)cc2)c(NC(=O)CN2CCN(C)CC2)s1,32.2% (active)
23,NS(=O)(=O)c1ccc(NC(=O)COC(=O)c2c3c(nc4ccccc24)/C(=C\c2ccc4c(c2)OCO4)CCC3)cc1,59.4% (active)

row,Compound,activation
1,Cc1ccc(Nc2nc(CSc3nnnn3-c3ccccc3)cc(=O)[nH]2)cc1,0.0289% (inactive)
2,Cn1c(=O)c(=O)n(C)c2cc(NC(=O)c3ccccc3Br)ccc21,0.667% (inactive)
3,CC(C)(CCl)C(=O)Nc1ccc(Sc2ccc(F)cc2)cc1,32.5% (active)
4,O=S(=O)(NCC1CC1)c1ccc(F)c(Cl)c1,0.965% (inactive)
5,Cc1ccc(-c2cc(N)n(Cc3cccc(Cl)c3)n2)cc1,-0.135% (inactive)
6,COc1cccc(Cn2c(SCc3ccc(C(=O)N4CCCCC4)cc3)nc3ccncc32)c1,-0.712% (inactive)
7,COc1ccc(C2COC(=O)C2=N)c(NC(=O)c2ccccc2)c1 (centres undefined),0.266% (inactive)
8,CCOc1ccccc1C(=O)NC1(C(F)(F)F)C(=O)Nc2c1c(=O)[nH]c(=O)n2-c1ccc(F)cc1 (centres undefined),0.807% (inactive)
9,Oc1ccc(Cl)cc1C1C=C(c2ccc3c(c2)OCO3)NC(c2ccc(F)c(Br)c2)N1 (centres undefined),16.4% (inactive)
10,COc1ccccc1Nc1c2c(nc3ccc(NC(=O)/C=C/c4cc(OC)c(OC)c(OC)c4)cc13)CCCC2,-0.5% (inactive)
11,COc1c(F)c(F)c(C(=O)O)c(Nc2ccccc2C)c1F,1.04% (inactive)
12,O=C(Nc1nccs1)C1CCCN1S(=O)(=O)c1cccc2cccnc12 (centres undefined),0.517% (inactive)
13,CC1(C(=O)NCCc2c[nH]c3ccccc23)C=CC2(CCCCC2)N1C(=O)c1ccccc1 (centres undefined),-1.33% (inactive)
14,CCN1C(=O)c2ccccc2Sc2ccc(NC(=O)Cc3ccc(OC)cc3)cc21,8.31% (inactive)
15,Cc1cccc(C(=O)Nc2ccc(-c3nc4ncccc4o3)cc2C)c1,0.768% (inactive)
16,CC(=O)c1c(Nc2ccccc2)sc(C(=O)c2ccccc2)c1C,5.07% (inactive)
17,Cc1ccc(NC(=O)C2CCCN2S(=O)(=O)c2cccc3cccnc23)c(C)c1 (centres undefined),-0.331% (inactive) and 2.62% (inactive)
18,Cc1cc(C)c(/C=C2\C(=O)Nc3ccccc32)[nH]1,92.6% (active)
19,COC(=O)c1scc(-c2ccccc2)c1S(=O)(=O)Nc1ccccc1,3.73% (inactive)
20,CCn1cc(C(=O)NCc2ccc(C)cc2)c(=O)c2cc(S(=O)(=O)N3CCc4ccccc4C3)ccc21,-1.37% (inactive)
21,CCOC(=O)c1cc2c(=O)n3ccccc3nc2n(Cc2ccco2)c1=NC(=O)c1ccc(F)cc1,-0.478% (inactive)
22,COCc1cc(C)nc(SCC(=O)Nc2cccc(C)c2)c1C#N,1.7% (inactive)
23,Cc1ccc(Cl)cc1N1CCN(C(=O)c2cccc3c(=O)c(C)c(-c4ccccc4)oc23)CC1,34.3% (active)

row,Compound,activation
1,COc1cccc(C(=O)Nc2ccc(-c3cc(C(F)(F)F)nn3-c3ccccc3)cc2)c1,2.16% (inactive)
2,CCOc1ccc(Cn2nnc(C(=O)NCc3ccccc3)c2N)cc1,36.7% (active)
3,COC(=O)c1sc(-c2ccc(C(C)(C)C)cc2)cc1NC(=O)/C=C/C(=O)O,33% (active)
4,COCCNc1ncnc2c1c(-c1ccccc1)cn2-c1ccc(C)c(Cl)c1,2.02% (inactive)
5,Cc1cc2c(s1)c1cnn(Cc3c(F)cccc3Cl)c(=O)c1n2C,0.794% (inactive)
6,Cc1noc(C)c1-c1ccc2ncnc(NCc3ccc(F)c(F)c3)c2c1,131% (active)
7,O=C(NCCCN1CCN(c2ccc(F)cc2)CC1)Nc1ccc([N+](=O)[O-])cc1,32.8% (active)
8,O=C(Nc1cc(Cl)cc(Cl)c1)c1ccc2c(c1)N(Cc1cccc(Cl)c1)C(=O)c1ccccc1S2=O (centres undefined),6.19% (inactive)
9,COC(=O)CC1=NN(c2ccccc2)C(=O)C1,31.5% (active)
10,COC(=O)CC1=NN(c2nc(C)cc(C)n2)C(=O)C1,13.3% (inactive)
11,Cc1ccc(-c2nn(-c3ccccc3)cc2/C=C2\SC(=S)N(CCCCCC(=O)O)C2=O)o1,44.7% (active)
12,COc1cccc(CNCCc2c[nH]c3ccccc23)c1OCc1ccccc1F,18.2% (inactive)
13,Cc1c(CCOC(=O)CC23CC4CC(CC(C)(C4)C2)C3)sc[n+]1Cc1ccc([N+](=O)[O-])cc1,35.6% (active)
14,CCc1nnc(SCC(=O)Nc2cc(OC)ccc2OC)nc1CC,0.834% (inactive)
15,Cc1ccccc1OCCC(=O)OCC(=O)NC(C)c1ccccc1 (centres undefined),1.35% (inactive)
16,Cc1ccc2nc(COc3cccc(NC(=O)Nc4ccc(C)c(Cl)c4)c3)cc(=O)n2c1,-0.44% (inactive)
17,O=C(CCc1ccccc1)Nc1ncc([N+](=O)[O-])s1,30.3% (active)
18,COc1ccc(C(=O)C2CCCN(S(=O)(=O)c3cccc(C)c3)C2)c(C)c1 (centres undefined),12.7% (inactive)
19,CCC(Oc1ccccc1)C(=O)NCc1cccnc1 (centres undefined),1.93% (inactive)
20,COc1ccccc1CNC(=O)c1ccc(CS(=O)c2ccccc2Cl)o1 (centres undefined),6.51% (inactive)
21,Cc1ccc(Cn2c(=O)n(Cc3nc(-c4ccccc4)no3)c(=O)c3cc4c(cc32)OCO4)cc1,-0.256% (inactive)
22,O=C(/C=C/c1cn(CC(O)CN2CCc3ccccc32)c2ccccc12)c1ccc(Br)cc1 (centres undefined),11.4% (inactive)
23,N#CC1(NC(=O)COC(=O)CCN=C2NS(=O)(=O)c3ccccc32)CCCCC1,4.55% (inactive)

row,Compound,activation
1,CCc1cc2c(-c3ccccc3)cc(=O)oc2c2c1OCN(Cc1ccc(C)cc1)C2,10.6% (inactive)
2,OCCn1c(-c2ccccc2)csc1=Nc1ccccc1,0.78% (inactive)
3,O=C(Nc1ccc(O)c(-c2nc3ccccc3o2)c1)c1ccc(-c2cccc(Cl)c2)o1,0.486% (inactive)
4,CN(C(=O)CSc1nnnn1-c1ccccc1)C1CCCCC1,0.493% (inactive)
5,COC(=O)c1c(NC(C)=O)sc(C(=O)Nc2ccccc2OC)c1C,2.77% (inactive)
6,Cc1ccc(CN2CCC(n3nccc3NC(=O)CCCc3ccccc3)CC2)o1,1.76% (inactive)
7,COc1ccc(S(=O)(=O)Nc2cccc3cccnc23)c(N)c1,4.45% (inactive)
8,Cc1cc(C)cc(NC(=O)N(C)Cc2ccccc2)c1,2.04% (inactive)
9,O=C(NCCCCc1ccccc1)C1CC(c2ccc([N+](=O)[O-])cc2)=NO1 (centres undefined),7.04% (inactive)
10,O=C(NC1CCN(Cc2ccccc2)CC1)c1cc(Br)c(Br)[nH]1,7.63% (inactive)
11,Cc1c(NC(=O)c2cc(-c3ccc(Cl)s3)nc3ccccc23)c(=O)n(-c2ccccc2)n1C,0.635% (inactive)
12,C#CC(C)(CC)NC(=O)Cn1nnc(-c2ccc(OCc3c(F)cccc3Cl)cc2)n1 (centres undefined),3.62% (inactive)
13,Cc1c(NC(=S)NCc2ccc(F)cc2)cccc1[N+](=O)[O-],31.7% (active)
14,CCCCNC(=O)c1c[nH]c2ccc(S(=O)(=O)Nc3ccc(OCC)cc3)cc2c1=O,5.78% (inactive)
15,CCOC(=O)c1c(S(=O)(=O)NCC(=O)Nc2ccc(Cl)c(C(F)(F)F)c2)c(C)n(C)c1C,6.5% (inactive)
16,CC1=C(C(=O)OCC(C)C)C(c2ccc(OCc3ccccc3)cc2)N2C(=O)CCSC2=N1 (centres undefined),13.9% (inactive)
17,Cc1cc(C(=O)NNC(=S)Nc2ccccc2C)cs1,2.41% (inactive)
18,CCOC(=O)c1c(C)oc2ccc(N(C(=O)c3ccncc3)S(=O)(=O)c3ccc(CC)cc3)cc12,2.86% (inactive)
19,COc1cc(C(=S)NCc2ccccc2)cc(Br)c1O,1.7% (inactive)
20,O=C(NCc1nnc(C(=O)Nc2ccc(C(F)(F)F)cc2Cl)o1)c1ccccc1,-0.686% (inactive)
